Assay outcomes as filed in PubChem BioAssay.
D1 ag = agonists of human D1 dopamine receptor; AID 504660; 360,000 tested, 1% active; activation, % at 2 µM; HEK293 T-REx D1 cells, calcium flux, agonist mode; P21728; in the data active = activation above about 30%
Target sequence (P21728 whole entry, looked up): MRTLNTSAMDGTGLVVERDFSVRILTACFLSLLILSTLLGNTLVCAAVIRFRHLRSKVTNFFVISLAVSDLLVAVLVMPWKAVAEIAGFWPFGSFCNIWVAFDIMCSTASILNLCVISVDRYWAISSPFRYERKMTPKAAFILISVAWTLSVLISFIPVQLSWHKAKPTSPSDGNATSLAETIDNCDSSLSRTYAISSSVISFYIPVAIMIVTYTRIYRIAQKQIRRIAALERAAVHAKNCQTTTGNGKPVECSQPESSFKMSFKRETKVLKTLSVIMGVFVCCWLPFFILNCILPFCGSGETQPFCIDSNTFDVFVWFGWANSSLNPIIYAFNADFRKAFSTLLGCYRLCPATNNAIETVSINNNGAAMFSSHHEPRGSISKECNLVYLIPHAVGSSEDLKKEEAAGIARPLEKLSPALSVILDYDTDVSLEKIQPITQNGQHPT
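Agonism was scored from calcium flux recorded over 180 s (1 read/s) after pintool compound addition, following a 10-cycle baseline. Cells were inducible force-coupled HEK293 TREx D1, plated overnight at 30 C and loaded with no-wash calcium dye.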
D3 antag = antagonists of human D3 dopamine receptor | D3R cells, DiscoveRx beta-arrestin luminescence, antagonist mode; stronger effect = lower value | max response, negative = inhibition, % | 360,000 tested, 2.5% active | AID 652054; in the data active = max response below about -50%; inconclusive = no clear call, values can overlap the other calls
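Cells expressing the human receptor were seeded at 1500 cells/well, incubated overnight at 37 degrees C in 5% CO2, then exposed to library compounds with dopamine controls for 90 minutes at 37 degrees C before luminescent detection.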
D1 antag = blocks dopamine activation of the human D1 receptor; P21728; HEK293 TREx D1 cells, calcium flux, dopamine EC80; stronger effect = lower value; activity change, negative = inhibition, % at 10 µM; 360,000 tested, 3.2% active; in the data active = activity change below about -30%
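After overnight tetracycline induction at 30 C, force-coupled D1 HEK293 cells took up a no-wash calcium dye at room temperature. Compounds were added and monitored 180 s, and the response to EC80 dopamine was then recorded.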
D1 PAM = enhances dopamine response at the human D1 receptor | AID 504651 | potentiation, % at 10 µM | P21728 | HEK293 TREx D1 cells, calcium flux, dopamine EC20 potentiation | 360,000 tested, 0.036% active; in the data active = potentiation above about 30%
D3 ag = agonists of human D3 dopamine receptor; P35462; D3R DiscoveRx beta-arrestin cells, luminescence, 90 min; max activation, %; 410,000 tested, 0.58% active; in the data active = max activation above about 30%
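Cells at 1500/well, incubated overnight, then treated with pinned compounds (dopamine as control) for 90 min at 37 degrees C. DiscoveRx reagent added for 30 - 60 minutes at room temperature; luminescence read.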
A number is an active result; i = inactive; ? = inconclusive; nt = no result shown. A selection: hits, their analogues and other compounds. The true share with any hit is near 6%.

SMILES	D1 ag	D3 antag	D1 antag	D1 PAM	D3 ag
Cc1ccc(-c2cc(-c3ccc4c(c3)NC(=O)CO4)nc3c2COc2ccccc2-3)cc1	i	nt	i	i	i
O=C(C1CCN(S(=O)(=O)Cc2ccccc2)CC1)N1CCN(c2ccc(F)cc2)CC1	i	nt	i	i	i
CSc1nnc(C)c(/C=C/Nc2ccc(Cl)cc2)n1	79.8	i	i	i	i
Cc1ccc(C)c(N2CCN(C(=O)c3ccc(CS(=O)(=O)c4ccccc4C)o3)CC2)c1	i	i	i	i	75
CCCCNC(=O)C1CCC(Cn2c(=O)c3sccc3n(CC(=O)Nc3ccccc3)c2=O)CC1 (centres undefined)	i	nt	i	i	i
COc1ccc(Nc2nc3c(S(=O)(=O)c4ccc(Br)cc4)nnn3c3ccsc23)c(OC)c1	i	nt	i	i	i
Cc1ccc(OCC(=O)NCC(=O)OCc2cc(=O)n3nc(CC(C)C)sc3n2)cc1	i	nt	-36.4	i	i
COc1ccc(S(=O)(=O)NC2CCN(Cc3ccccc3)CC2)cc1NC(C)=O	i	i	i	i	i
COc1cc(OC)c(NC(=O)CCn2cccn2)cc1Cl	i	nt	i	i	i
Cc1ccc(CNc2c(C)c(C)nc3nncn23)cc1	i	nt	-45	i	i
COc1c(C)cc(S(=O)(=O)Nc2cccc(-c3ccc(N4CCOCC4)nn3)c2)c(C)c1C	i	nt	i	i	i
CC(C)(C)n1nnnc1C(c1cc2ccccc2o1)N1CCN(C(=O)OCc2ccccc2)CC1 (centres undefined)	nt	-62.9	nt	nt	i
Cc1nc2ccc(NC(=O)c3ccccc3)cc2s1	i	i	i	i	i
Cc1nn(-c2ccccc2)c(-n2cccc2)c1C(=O)NCCCN1CCN(c2ccccc2F)CC1	i	nt	-33.2	i	i
CCSc1nnc(C)n1-c1ccc(C(=O)O)cc1	i	-56.4	i	i	i
NCCNc1ccc([N+](=O)[O-])c(Sc2nc3ccccc3[nH]2)c1	i	i	i	i	i
CCOc1ccc(C(=O)C(CN2CCOCC2)c2ccccc2)cc1 (centres undefined)	i	i	i	i	i
COc1ccc(OC)c(NC(=O)CCc2c(C)nn(-c3ccc(N4CCCC4)nn3)c2C)c1	i	nt	i	i	i
Cc1ccc(CC(=O)Nc2ncc([N+](=O)[O-])s2)cc1	i	i	-39.0	i	i
CC(C)N1CCN(c2ccc(OCC3COC(Cn4cncn4)(c4ccc(Cl)cc4Cl)O3)cc2)CC1 (centres undefined)	nt	i	nt	nt	i
Cc1c(C(=O)Nc2ccc3nc(N4CCOCC4)sc3c2)oc2ccccc12	i	i	-43	i	i
Cc1cc(C)c2c(CC(=O)N(Cc3ccc(N(C)C)cc3)Cc3ccco3)coc2c1	i	nt	i	i	i
Cn1c(-c2sc3ccccc3c2Cl)n[nH]c1=S	i	-75.7	i	i	i
Clc1ccc(SCCCN2CCCCC2)cc1	i	-80.1	i	i	i
CCOC(=O)c1c(NC(=O)c2cccs2)sc(CC)c1-c1cccs1	i	i	i	i	61.6
SMILES	D1 ag	D3 antag	D1 antag	D1 PAM	D3 ag
CCOc1cc(-c2nc(-c3ccc(-c4ccc(C)cc4)nc3OC)no2)cc(OCC)c1OCC	i	nt	i	i	i
Cc1ccc(/C=N/N(C)C2=NS(=O)(=O)c3ccccc32)o1	i	nt	-43	i	nt
Cc1ccc(NC(=O)NCC2CCN(Cc3cccc(Cl)c3)CC2)cc1Cl	i	-51	i	i	i
CCO[C@@H]1OC(C(=O)N2CCN(Cc3ccc4c(c3)OCO4)CC2)=C[C@H](c2ccc(Br)cc2)[C@H]1CCCO	i	-98	i	i	i
CCN1CCCC1CN(Cc1cc2ccc(C)cc2[nH]c1=O)C(=S)Nc1ccccc1OC (centres undefined)	i	?	i	i	i
O=C(c1ccc2c(c1)N(Cc1ccc(Cl)cc1)C(=O)c1ccccc1S2=O)N1CCN(c2ccccc2F)CC1 (centres undefined)	i	nt	i	i	i
Cc1ccc2nc3sc(C(=O)Nc4ccc(F)cc4)cc3cc2c1	i	nt	i	i	i
CC(=O)N1CCc2c(sc3c2c(=O)n(-c2ccccc2)c(=O)n3Cc2cccc(C(F)(F)F)c2)C1	i	nt	i	i	i
Cc1nc(C#N)c(N/N=C/c2c(F)cccc2Cl)o1	i	-64	i	i	i
COc1ccc(CN2CCNC(=O)C2CC(=O)NC2CCOCC2)c(F)c1 (centres undefined)	i	i	i	i	i
CCOC(=O)C1=C(C)NC(=O)NC1c1ccc(N(C)C)cc1 (centres undefined)	i	i	-31	i	i
CC(CCc1ccccc1)NC(=O)C1CCCN(C(=O)c2cc3sccc3n2C)C1 (centres undefined)	i	i	-39.3	i	i
COc1ccc(C(=O)Oc2ccc(/C=N/NC(=O)Cc3ccc([N+](=O)[O-])cc3)cc2)cc1	i	i	-32	i	i
COc1cccc(OCc2cc(C(=O)N3CCN(c4ccccc4O)CC3)no2)c1	i	i	i	i	i
CCOC(=O)Cn1c(=N)n(CCOc2ccc(Br)cc2)c2ccccc21	51	i	i	i	i
Cc1cc(C)cc(NC(=O)Cn2cc(S(=O)(=O)NC(C)(C)C)c(S(=O)(=O)NC(C)(C)C)c2)c1	i	nt	i	i	i
CC1(C)[C@@H]2CC[C@@]1(C)C(=O)C2	nt	nt	nt	nt	i
Cc1cc(C)cc(NC(=O)c2ccc(Cn3nc(C)c(Cl)c3C)o2)c1	i	i	i	i	i
Cc1ccc(-c2cc3ncc4c(n3n2)-c2cc(Cl)ccc2OC4)cc1	i	nt	i	i	i
CCN(CC)CCNC(=O)c1sc2ncccc2c1-n1cccc1	i	nt	-36	i	i
COc1ccccc1C(=O)Nc1ccnn1C1CCN(Cc2cn(C)c3ccccc23)CC1	i	i	i	i	i
Cc1ccc(-n2c(C3CC3c3ccc(Cl)cc3)n[nH]c2=S)cc1 (centres undefined)	i	-61	i	i	i
CCN1CCN(CCNC(=O)c2ccc(/C=C3/Sc4ccccc4N(Cc4ccccc4C)C3=O)cc2)CC1	40	i	i	i	i
CCC(=O)Nc1ccc(CC)cc1-c1nc2ccccc2n(CC(=O)Nc2ccccc2C)c1=O	i	nt	i	i	i
Cc1ccc(C)c(NC(=O)CSc2cn(CC(=O)N3CCCCC3)c3ccccc23)c1	i	nt	i	i	i
CCOc1cccc(CN2CCCC(C(=O)c3cc(Cl)ccc3OC)C2)c1O (centres undefined)	i	-106	i	i	i
CCOc1ccccc1C(=O)N(Cc1ccc(N(C)C)cc1)Cc1ccco1	i	nt	i	i	i
COC(=O)c1cc2sccc2n1CC(=O)Nc1ccc(OC)c(OC)c1	i	nt	i	i	i
CSc1nn(Cc2ccccc2C)c(NC(C)=O)c1S(=O)(=O)c1ccc(C)cc1	i	nt	-33.0	i	i
CCC(C)(C)n1nnnc1C(c1ccccc1OC)N1CCN(C(=O)c2ccco2)CC1 (centres undefined)	i	i	i	i	31.5
